Seven sequences from paper PMC7862700, “An all-to-all approach to the identification of sequence-specific readers for epigenetic DNA modifications on cytosine” can be followed below.

Common to all, as to assay: DAPPL (digital affinity profiling via proximity ligation, sequencing); 10 mM Tris-HCl pH 7.5, 50 mM NaCl, 1 mM DTT, 4% glycerol, room temperature, 30 min; GST-TFs on glutathione beads, 16-mer random dsDNA library, 0.1% formaldehyde crosslink after washing; high values mean tight binding
Common to all, as to settings: protein: recombinant; tags: N-terminal GST; dsDNA, one strand shown

The target of assay [1] is T1, ERF (Homo sapiens, UniProt P50548 1-548).
T1 sequence: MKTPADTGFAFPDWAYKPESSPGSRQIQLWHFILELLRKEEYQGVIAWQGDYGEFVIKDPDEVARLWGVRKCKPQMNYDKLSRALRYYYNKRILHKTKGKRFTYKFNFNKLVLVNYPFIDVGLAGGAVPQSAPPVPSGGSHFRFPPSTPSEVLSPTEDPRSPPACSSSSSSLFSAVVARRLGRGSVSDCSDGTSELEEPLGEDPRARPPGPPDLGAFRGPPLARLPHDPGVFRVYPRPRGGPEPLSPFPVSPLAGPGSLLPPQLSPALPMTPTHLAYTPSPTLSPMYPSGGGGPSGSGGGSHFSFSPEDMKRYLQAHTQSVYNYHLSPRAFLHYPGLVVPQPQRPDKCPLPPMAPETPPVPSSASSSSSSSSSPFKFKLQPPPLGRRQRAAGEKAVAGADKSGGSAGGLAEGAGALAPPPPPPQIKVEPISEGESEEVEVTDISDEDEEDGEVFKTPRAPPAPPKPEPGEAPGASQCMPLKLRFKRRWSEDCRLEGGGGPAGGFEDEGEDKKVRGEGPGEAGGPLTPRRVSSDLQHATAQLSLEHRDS
In a few lines:
(§1)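 Binding signal is given per hexamer as its read frequency for a factor divided by its frequency in the tag-only sample. GST-fused human transcription factors were expressed in yeast, captured on glutathione beads, barcoded with DNA and pooled with that sample, then incubated with 200 nmole of a 16-mer random double-stranded DNA library in Tris/NaCl/DTT/glycerol buffer for 30 min at room temperature. The pools were then washed, crosslinked, proximity-ligated, amplified by PCR and sequenced on an Illumina NextSeq500.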

Assay [2] concerns the target T2, ETV3L (Homo sapiens, UniProt Q6ZN32 1-361).
T2 sequence: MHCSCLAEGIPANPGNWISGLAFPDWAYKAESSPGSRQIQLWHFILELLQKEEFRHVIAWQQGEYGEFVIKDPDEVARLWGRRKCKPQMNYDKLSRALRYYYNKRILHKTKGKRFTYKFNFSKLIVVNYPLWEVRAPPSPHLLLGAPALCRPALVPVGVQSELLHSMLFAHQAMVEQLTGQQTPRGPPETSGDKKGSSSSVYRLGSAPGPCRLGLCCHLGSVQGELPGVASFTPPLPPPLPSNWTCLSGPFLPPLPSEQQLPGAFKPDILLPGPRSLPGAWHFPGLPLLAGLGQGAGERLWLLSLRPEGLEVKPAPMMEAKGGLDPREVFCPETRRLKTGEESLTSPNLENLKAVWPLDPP
An outline of the steps:
as §1

The target of assay [3] is T3, ETS2 (Homo sapiens, UniProt P15036 1-469).
T3 sequence: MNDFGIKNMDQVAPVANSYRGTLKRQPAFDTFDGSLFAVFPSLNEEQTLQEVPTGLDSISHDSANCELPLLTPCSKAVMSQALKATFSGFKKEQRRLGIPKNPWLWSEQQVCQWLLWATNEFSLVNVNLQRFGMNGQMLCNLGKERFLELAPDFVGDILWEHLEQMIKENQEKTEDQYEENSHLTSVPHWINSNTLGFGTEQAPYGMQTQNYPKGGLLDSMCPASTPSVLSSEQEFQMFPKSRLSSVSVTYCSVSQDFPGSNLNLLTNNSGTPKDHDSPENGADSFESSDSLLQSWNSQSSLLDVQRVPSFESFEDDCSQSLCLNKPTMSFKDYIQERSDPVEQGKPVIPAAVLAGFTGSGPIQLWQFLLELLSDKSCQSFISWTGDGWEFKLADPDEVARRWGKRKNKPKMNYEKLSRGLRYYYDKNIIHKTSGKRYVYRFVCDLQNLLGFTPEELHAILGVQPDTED
In a few lines: as §1

The target in assay [4] is T4, SPDEF (Homo sapiens, UniProt O95238 1-335).
T4 sequence: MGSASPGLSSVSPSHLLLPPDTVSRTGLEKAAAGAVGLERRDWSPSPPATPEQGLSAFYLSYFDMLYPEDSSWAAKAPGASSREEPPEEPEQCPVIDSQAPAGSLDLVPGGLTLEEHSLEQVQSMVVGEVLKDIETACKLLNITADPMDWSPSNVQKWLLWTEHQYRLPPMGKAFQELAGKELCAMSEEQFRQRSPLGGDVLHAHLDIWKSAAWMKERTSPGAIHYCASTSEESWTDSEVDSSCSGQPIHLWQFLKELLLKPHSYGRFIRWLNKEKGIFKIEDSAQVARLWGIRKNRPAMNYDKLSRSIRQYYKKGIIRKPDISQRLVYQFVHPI
In a few lines:
as §1

Assay [5] addresses T5, ETV7 (Homo sapiens, UniProt Q9Y603 1-341).
T5 sequence: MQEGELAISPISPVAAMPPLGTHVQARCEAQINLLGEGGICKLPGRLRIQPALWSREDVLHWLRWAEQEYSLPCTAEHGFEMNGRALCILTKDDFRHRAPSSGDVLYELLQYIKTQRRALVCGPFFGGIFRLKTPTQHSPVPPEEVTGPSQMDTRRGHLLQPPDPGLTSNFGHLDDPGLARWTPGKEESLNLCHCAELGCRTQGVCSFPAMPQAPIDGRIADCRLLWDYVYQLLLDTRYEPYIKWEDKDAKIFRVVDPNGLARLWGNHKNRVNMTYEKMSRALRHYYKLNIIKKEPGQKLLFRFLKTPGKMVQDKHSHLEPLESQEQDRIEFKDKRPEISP
An outline of the steps: as §1

Assay [6] addresses T6, ELF5 (Homo sapiens, UniProt Q9UKW6-2 1-255).
T6 sequence: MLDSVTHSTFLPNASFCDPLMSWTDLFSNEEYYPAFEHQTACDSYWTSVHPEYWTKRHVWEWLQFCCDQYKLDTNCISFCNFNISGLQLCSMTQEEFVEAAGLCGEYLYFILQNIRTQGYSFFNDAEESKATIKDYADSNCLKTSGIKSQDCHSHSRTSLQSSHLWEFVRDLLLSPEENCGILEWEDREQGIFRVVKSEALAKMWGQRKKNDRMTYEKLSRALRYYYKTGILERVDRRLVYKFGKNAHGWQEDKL
An outline of the steps: as §1

The target in assay [7] is T7, ETV3 (Homo sapiens, UniProt P41162-2 1-143).
T7 sequence: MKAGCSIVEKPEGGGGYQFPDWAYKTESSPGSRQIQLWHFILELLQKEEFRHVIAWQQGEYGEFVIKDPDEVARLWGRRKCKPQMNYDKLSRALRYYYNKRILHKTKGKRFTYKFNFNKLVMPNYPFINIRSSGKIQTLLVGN
An outline of the steps:
as §1

The target of assay [8] is ETV6 (Homo sapiens, UniProt P41212 1-452). In a few lines: as §1
Sequence of ETV6 (P41212 whole entry): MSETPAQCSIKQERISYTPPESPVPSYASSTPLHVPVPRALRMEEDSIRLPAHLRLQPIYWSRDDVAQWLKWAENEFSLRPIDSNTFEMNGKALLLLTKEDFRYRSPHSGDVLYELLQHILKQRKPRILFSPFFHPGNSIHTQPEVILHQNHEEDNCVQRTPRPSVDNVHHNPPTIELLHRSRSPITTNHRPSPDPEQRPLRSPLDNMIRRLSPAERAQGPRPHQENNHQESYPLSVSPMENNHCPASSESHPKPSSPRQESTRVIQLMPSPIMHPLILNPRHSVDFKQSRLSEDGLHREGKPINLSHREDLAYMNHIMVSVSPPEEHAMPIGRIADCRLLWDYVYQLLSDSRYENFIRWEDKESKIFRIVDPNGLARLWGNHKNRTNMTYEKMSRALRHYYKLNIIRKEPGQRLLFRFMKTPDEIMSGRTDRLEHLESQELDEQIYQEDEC

On to ATTTTG, for which the binding signal is 1.24 fold enrichment (6-mer frequency, TF over GST control) in assay [1]; 1.29 fold enrichment (6-mer frequency, TF over GST control) in assay [2]; 1.2 fold enrichment (6-mer frequency, TF over GST control) in assay [3]; 1.09 fold enrichment (6-mer frequency, TF over GST control) in assay [4]; 1.14 fold enrichment (6-mer frequency, TF over GST control) in assay [5]; 1.2 fold enrichment (6-mer frequency, TF over GST control) in assay [6]. Also, the binding signal in assay [7] was 1.1 fold enrichment (6-mer frequency, TF over GST control); in assay [8] it was 1.24 fold enrichment (6-mer frequency, TF over GST control).

For the sequence AAATTG, the binding signal in assay [1] is 1.3 fold enrichment (6-mer frequency, TF over GST control); in assay [2], 1.29 fold enrichment (6-mer frequency, TF over GST control); in assay [3], 1.22 fold enrichment (6-mer frequency, TF over GST control); in assay [4], 1.19 fold enrichment (6-mer frequency, TF over GST control); in assay [5] it was 1.25 fold enrichment (6-mer frequency, TF over GST control); in assay [6] it was 1.22 fold enrichment (6-mer frequency, TF over GST control). The binding signal was 1.28 fold enrichment (6-mer frequency, TF over GST control) in assay [7] and 1.34 fold enrichment (6-mer frequency, TF over GST control) in assay [8].

In the case of GGCCTT, the binding signal in assay [1] is 1.12 fold enrichment (6-mer frequency, TF over GST control); in assay [2], 1.05 fold enrichment (6-mer frequency, TF over GST control); in assay [3], 1.09 fold enrichment (6-mer frequency, TF over GST control); in assay [4], 1.06 fold enrichment (6-mer frequency, TF over GST control); in assay [5], 1.34 fold enrichment (6-mer frequency, TF over GST control); in assay [6] it was 1.06 fold enrichment (6-mer frequency, TF over GST control). Further, the binding signal in assay [7] was 1.11 fold enrichment (6-mer frequency, TF over GST control); in assay [8] it was 1.04 fold enrichment (6-mer frequency, TF over GST control).

On to TTGATA, for which the binding signal in assay [1] was 1.24 fold enrichment (6-mer frequency, TF over GST control); in assay [2], 1.27 fold enrichment (6-mer frequency, TF over GST control); in assay [3], 1.15 fold enrichment (6-mer frequency, TF over GST control); in assay [4], 1.13 fold enrichment (6-mer frequency, TF over GST control); in assay [5] it was 1.23 fold enrichment (6-mer frequency, TF over GST control); in assay [6], 1.21 fold enrichment (6-mer frequency, TF over GST control). Also, the binding signal was 1.25 fold enrichment (6-mer frequency, TF over GST control) in assay [7] and 1.14 fold enrichment (6-mer frequency, TF over GST control) in assay [8].

For AATAAA, the binding signal in assay [1] is 1.29 fold enrichment (6-mer frequency, TF over GST control); in assay [2], 1.29 fold enrichment (6-mer frequency, TF over GST control); in assay [3], 1.31 fold enrichment (6-mer frequency, TF over GST control); in assay [4], 1.22 fold enrichment (6-mer frequency, TF over GST control); in assay [5], 1.24 fold enrichment (6-mer frequency, TF over GST control); in assay [6], 1.2 fold enrichment (6-mer frequency, TF over GST control). Besides, the binding signal in assay [7] is 1.18 fold enrichment (6-mer frequency, TF over GST control); in assay [8], 1.34 fold enrichment (6-mer frequency, TF over GST control).

In the case of GCCTTC, the binding signal in assay [1] is 1.47 fold enrichment (6-mer frequency, TF over GST control); in assay [2] it was 1.45 fold enrichment (6-mer frequency, TF over GST control); in assay [3], 1.44 fold enrichment (6-mer frequency, TF over GST control); in assay [4], 1.47 fold enrichment (6-mer frequency, TF over GST control); in assay [5], 1.47 fold enrichment (6-mer frequency, TF over GST control); in assay [6], 1.67 fold enrichment (6-mer frequency, TF over GST control). The binding signal is 1.63 fold enrichment (6-mer frequency, TF over GST control) in assay [7] and 1.47 fold enrichment (6-mer frequency, TF over GST control) in assay [8].

For AACTAA, the binding signal in assay [1] was 1.36 fold enrichment (6-mer frequency, TF over GST control); in assay [2], 1.25 fold enrichment (6-mer frequency, TF over GST control); in assay [3] it was 1.4 fold enrichment (6-mer frequency, TF over GST control); in assay [4], 1.31 fold enrichment (6-mer frequency, TF over GST control); in assay [5], 1.33 fold enrichment (6-mer frequency, TF over GST control); in assay [6], 1.38 fold enrichment (6-mer frequency, TF over GST control). The binding signal in assay [7] was 1.29 fold enrichment (6-mer frequency, TF over GST control); in assay [8], 1.42 fold enrichment (6-mer frequency, TF over GST control).
